Reference: ChEMBL document CHEMBL4513216, “Probing the Open Global Health Chemical Diversity Library for Multistage-Active Starting Points for Next-Generation Antimalarials” (ACS Infect Dis, 2020)
Out of some 69,000 compounds screened, about 8,600 (12%) showed an effect of 50% or more. Many of the other results were omitted from the sample, so strong results are more common in it than they were.

Each compound was assayed on Plasmodium berghei (assay: Screen against P. berghei liver stage (PbLuc), transformed with Luciferase, at 10uM). Settings: tested at 10 uM.
Type: functional, HepG2

Structure (SMILES)	INHIBITION
Cn1cnc2cc(CCC(=O)Nc3nc[nH]n3)ccc21	39.2%
COc1ccccc1Oc1cncc(C2CCCN(CC(N)=O)C2)n1 (stereo not given)	20.8%
O[C@H]1[C@H](NCCc2cnccn2)c2ccccc2C12CCNCC2	57.8%
CCCn1cc(-c2cc(-c3c[nH]cn3)c(C#N)c(N)n2)c(C)n1	-8.47%
CNC(=O)C1CC2(CCN(C(=O)c3csnn3)CC2)c2ccccc21 (stereo not given)	51.3%
CCN(CC1CCOCC1)C(=O)CCNC(=O)c1ccccc1F	32.2%
Cc1ccccc1S(=O)(=O)N(C)[C@@H]1CC[C@@H](n2ccnc2C)[C@@H]1O	38.15%
CN(C)C(=O)C1OC2(CCN(C(=O)c3ccco3)CC2)c2ccccc21 (stereo not given)	12.7%
Cc1noc(C)c1CN1CCc2c(CNc3nccs3)n[nH]c2C1	46.6%
CC(C(=O)N1CCCN(c2ccc(C#N)cc2)CC1)n1cccn1 (stereo not given)	10%
Cc1nc(CN2C(=O)COC3(CCN(Cc4nccs4)CC3)C2C)cs1 (stereo not given)	15.1%
COc1cc(OC)cc(N2CCC(NC(=O)c3cccn3C)CC2)c1	62.5%
CCC(=O)N1CCC2(CC1)COc1ccccc1S(=O)(=O)N(C)C2	-0.182%
O=C(NCc1csc(-c2cnccn2)n1)c1cnn2c1CCCC2	8.7%
O=C(CCc1cccnc1)N(Cc1ccsc1)CC1CCCO1 (stereo not given)	-9.86%
CSc1ccc(C)c(C(=O)N2CCCC(n3cncn3)C2)c1 (stereo not given)	-10.1%
O=C(Cc1cccnc1)N1CCC2(CC1)CCN(C1CCOC1)C2 (stereo not given)	53.4%
N[C@@H](Cc1c[nH]cn1)C(=O)N1CCC(Oc2ccc(Cl)cc2)CC1	43.9%
CN(C)c1cc(CNC(=O)Nc2nnc(C3CC3)s2)ccn1	-27.8%
C=Cn1ncc(CN2C[C@@H]3CCCN3C[C@H]2Cc2ccccc2)c1C	51.5%
COC(=O)CNC(=O)c1nc(-c2ccccc2OC)c2cnccn12	54.9%
O=C1OCCC1N1CCN(c2cnccn2)CC1 (stereo not given)	3.69%

Structure (SMILES)	INHIBITION
CN(C)C(=O)CO[C@H]1CN(Cc2ccccc2)[C@@H]2CCCO[C@H]12	3.3%
COc1ccc(C(=O)N2CCC(Oc3cccc(C)c3)(C(=O)O)CC2)o1	40.2%
Cc1csc(NC(=O)[C@@H]2C[C@H]3[C@H](CCN3c3ncccn3)O2)n1	-16.2%
O=C(NCCCN1CCCC1=O)c1ccc(-n2ccc3ccccc32)s1	-45.5%
Cc1ccn(-c2ccnc(N3CCN(c4ncccn4)CC3)n2)n1	44.9%
CC(=O)N(Cc1ncc(C)o1)C1CCN(Cc2ccc(F)c(F)c2)C1 (stereo not given)	68.9%
CN1N=C(C(=O)NCCc2csc(-c3ccccc3)n2)CCC1=O	4.95%
Cc1cc(C)nc(NCCC(=O)NCCn2ccc3ccccc32)n1	41.5%
CCCS(=O)(=O)NCCn1ccc(-c2cccs2)n1	34.6%
c1cncc(C[C@@H]2CC[C@H](CN3CCCOCC3)O2)c1	-13.1%
CCOc1ccc(Cl)cc1C1CCCCN1 (stereo not given)	54.9%
CSCCC1c2nc[nH]c2CCN1Cc1cncn1C (stereo not given)	56.1%
N#Cc1ccc(CN2CCOCC2)cc1	40.6%
COc1ccccc1C(=O)Nc1c(F)c(C(=O)NCCC(C)C)nn1C	57%
O=C(O)CCc1cc2n(n1)CCCN(C(=O)c1ccc(F)cc1F)C2	-13.5%
CN(C)CC(=O)N1Cc2cc(-c3cc[nH]n3)ccc2C1c1cnco1 (stereo not given)	-19.8%
CN1CCN(CCOc2ccc(NC(=O)c3cnc[nH]3)cc2)CC1	1.04%
O=C(NCC1CC1)[C@H]1C[C@H]2CN(C(=O)NCc3ccccc3)C[C@@H]1O2	13.6%
CSCCC(=O)N1CCCC(n2ccnc2)C1 (stereo not given)	-6.14%
Cc1cnn(CCNCc2csc(-c3ccsc3)n2)c1	-69.15%
Cc1cc(O)cc(=O)n1CCCC(=O)Nc1n[nH]c2cccc(F)c12	5.03%
CCc1cc(CNC(=O)N2CCC(Cc3cnn(C)c3)C2)on1 (stereo not given)	3.1%

Structure (SMILES)	INHIBITION
CN(C)Cc1ccc(C2CCCCN2C(=O)c2cc(=O)[nH]c(=O)[nH]2)cc1 (stereo not given)	16.7%
Cc1nc(CNC2CCN(Cc3ccccc3)C2)sc1C (stereo not given)	47.9%
CC1c2ncc(COCC3CCOCC3)n2CCN1C(=O)c1ccco1 (stereo not given)	47.2%
CCC(=O)N1CCC1c1cc(NC2CCCC2)nc(C)n1 (stereo not given)	14.5%
Cc1nc(N2C[C@@H](CN3CCCCC3)[C@@H](CO)C2)c2sccc2n1	46.4%
Cn1cnc2c1C(COCc1ccccc1)N(Cc1cccnc1)CC2 (stereo not given)	8.85%
CCC(CN1CCOCC1)n1cncc1-c1ccc2c(c1)CCN2CC (stereo not given)	61.9%
O=C(c1ccc(Br)o1)N1CCN(Cc2ccc(OC(F)(F)F)cc2)CC1	90%
O=C(NCC1CCCN1Cc1ccccc1)NCC1(O)CCC1 (stereo not given)	53.8%
CCc1noc(C2CCCCN2C(=O)c2nnc3ccccc3n2)n1 (stereo not given)	62.4%
CCN(CC)Cc1cnc2n1CCN(Cc1c(C)noc1C)CC2	27.5%
CCOCCc1nc(-c2cnn3c(C)cc(C)nc23)no1	10.6%
NS(=O)(=O)c1ccc(NCc2ccccc2)cc1C(F)(F)F	77.7%
c1ccc(-c2cnc3n2CCNC32CCNCC2)cc1	-30.1%
CC(N)Cc1ccccc1Sc1ccccc1 (stereo not given)	24.7%
O=C(c1c(F)cccc1F)N1CCOCC1	30.45%
COc1ccc(CN(C)C2CCN(C(=O)C(C)C)CC2)c2cccnc12	8.97%
CC(NC(=O)c1nc(=O)[nH][nH]1)c1ccc(OCC2CC2)c(F)c1 (stereo not given)	5.53%
O=C(Cc1ccc2c(c1)CCO2)N1CCCC1Cn1cccn1 (stereo not given)	31.6%
CN(C)C(=O)CCS(=O)(=O)Cc1cc(Cl)c2c(c1)OCCO2	54.4%
CCc1nsc(N2CCN(C(=O)COc3ccccc3)CC2)n1	-39.2%
NC(=O)C1CCN(C(=O)Cc2cnc(-c3c(Cl)cccc3Cl)s2)CC1	37.9%

Structure (SMILES)	INHIBITION
CCN(CC)Cc1cn2c(n1)CN(C(=O)c1cnccn1)CC2	37%
CC1CCN(CCNC(=O)c2ccn(-c3ccc(F)cc3)n2)CC1	-43.5%
Cc1ccc(C(=O)N2C[C@@H](OCC3CCOCC3)[C@H]3OCCC[C@H]32)o1	41.5%
CC(C)N(C)Cc1nnc2n1CCCN(c1ncccn1)C2	29.5%
Cc1ccc(CN2CCO[C@H]3[C@H](OCc4cccnc4)CC[C@@H]32)o1	56.4%
CCCn1ncc(C2CC(=O)NCc3nc4sc(C)cn4c32)c1C (stereo not given)	44.7%
Cc1n[nH]c(-c2ccc(NC(=O)C(C)(C)N3CCN(C)CC3)cc2)n1	-25.6%
CCNC(=O)c1ccc(NC2CCOC3(CCCCC3)C2)nn1 (stereo not given)	-9.82%
CS(=O)(=O)Cc1ccc(C(=O)N2CCCC(n3cncn3)C2)o1 (stereo not given)	25.8%
Cc1nn(C(C)C)c(C)c1NC(=O)c1ccncc1	26.8%
Cc1nc2sccn2c1C(=O)N1CCc2c(nc(N(C)C)[nH]c2=O)C1	51.8%
Cc1cccc(N(C)Cc2cc(=O)n3oc(C)cc3n2)c1	43.5%
Cc1cc(-c2cc(S(=O)(=O)N3C[C@H](C4CC4)[C@@H](N)C3)c(C)s2)[nH]n1	25.5%
COc1ccc(-c2cccc3c2OC(CN)C3)cc1F (stereo not given)	47.1%
CCC(NC1CCCC1)c1ccc(S(C)(=O)=O)cc1 (stereo not given)	22.1%
Cc1nnc(CN2CCCC(c3noc(C4CC4)n3)C2)o1 (stereo not given)	-36.3%
CN(C)C[C@@H]1OC[C@H]2CN(Cc3ccoc3)CC[C@H]21	-87.7%
Cn1cc(C(=O)N2CC[C@@H]3[C@@H]2CCN3Cc2cccc(C#N)c2)cn1	41.6%
CCCS(=O)(=O)N1CCC(NC(=O)c2cc3ccccc3s2)CC1	67.1%
COCCC(=O)N1CCCC1c1nc(O)cc(-c2ccccn2)n1 (stereo not given)	35.2%
CCC1(CO)CCCN(Cc2nccn2Cc2ccccc2)C1 (stereo not given)	-82.2%
Cc1nc(C)n(C2CCCN(C(=O)c3ccc4nccn4c3)C2)n1 (stereo not given)	20.8%

Structure (SMILES)	INHIBITION
Cc1cc(NC2CCc3nc(C)nn3C2)n2ncnc2n1 (stereo not given)	-12.5%
Nc1nc(N)c2c(n1)OC1(CCCN(Cc3nccs3)CC1)C2 (stereo not given)	10.25%
CCN1CCN(C(=O)Cn2nc(C(F)(F)F)c(Br)c2C2CC2)CC1	30.8%
Cc1cccnc1N1CCN(C(=O)C(C)n2ccnc2C(C)C)CC1 (stereo not given)	17.9%
Cc1n[nH]c2c1C(c1ccc3c(c1)OCO3)SCC(=O)N2 (stereo not given)	9.32%
CCC(CC)C(=O)Nc1ccc2oc(=O)n(CCN(C)C)c2c1	50.8%
Cc1cc2nc(O)c(O)nc2cc1S(=O)(=O)NC1CC1	60.7%
CCn1c(Cn2cncn2)nnc1C1CCN(C2CCOCC2)CC1	15.7%
CN(C)Cc1nn(C)c2c1CCN(C(=O)c1cnccn1)C2	-43.1%
OCC1(O)CCCN(Cc2ccccc2OCCc2ccccc2)CC1 (stereo not given)	52.6%
O=C(NCc1ccc(-n2cncn2)nc1)c1cc(Cl)c2c(c1)OCCO2	9.54%
Cn1cc(CCNC(=O)c2cc3ccccc3nc2N2CCCC2)cn1	59.4%
c1ccc(OC2COC3(CCN(CC4CC4)CC3)C2)nc1 (stereo not given)	53.2%
Cc1ccc(Cl)c(NC(=O)NC2(C)CCOC2)c1 (stereo not given)	24.8%
Cc1cccc(N2CCC3(CCCN(C(=O)c4cccnc4)C3)C2)n1 (stereo not given)	-19.1%
NCC1CCCCN1C(=O)Cc1cccc(Br)c1 (stereo not given)	-0.159%
CCS(=O)(=O)NCCN1CCN(C(C#N)c2ccccc2)CC1 (stereo not given)	19.4%
CC1c2ncc(Cn3cccn3)n2CCN1Cc1cccnc1 (stereo not given)	-9.26%
CC(C)(CN1CCCC1)CN1CCC(Cn2cc(CCO)nn2)CC1	-6.03%
O=C1NC2(Cc3ccccc31)CN(CC1CCNC1)C2 (stereo not given)	46.6%
CN1CCN(CCCNC(=O)CCc2nc3cc(Br)cnc3[nH]2)CC1	38.9%
CN(C1CCN(c2ccccn2)CC1)S(=O)(=O)c1cccs1	33%
